# PMC7862700, “An all-to-all approach to the identification of sequence-specific readers for epigenetic DNA modifications on cytosine”
# Experiments:
# Experiment in all cases: DAPPL (digital affinity profiling via proximity ligation, sequencing); 10 mM Tris-HCl pH 7.5, 50 mM NaCl, 1 mM DTT, 4% glycerol, room temperature, 30 min; GST-TFs on glutathione beads, 16-mer random dsDNA library, 0.1% formaldehyde crosslink after washing; high values mean tight binding
# Conditions in all cases: protein: recombinant; tags: N-terminal GST; dsDNA, one strand shown
# ERF = target: T1, ERF (Homo sapiens, UniProt P50548 1-548)
# T1 sequence: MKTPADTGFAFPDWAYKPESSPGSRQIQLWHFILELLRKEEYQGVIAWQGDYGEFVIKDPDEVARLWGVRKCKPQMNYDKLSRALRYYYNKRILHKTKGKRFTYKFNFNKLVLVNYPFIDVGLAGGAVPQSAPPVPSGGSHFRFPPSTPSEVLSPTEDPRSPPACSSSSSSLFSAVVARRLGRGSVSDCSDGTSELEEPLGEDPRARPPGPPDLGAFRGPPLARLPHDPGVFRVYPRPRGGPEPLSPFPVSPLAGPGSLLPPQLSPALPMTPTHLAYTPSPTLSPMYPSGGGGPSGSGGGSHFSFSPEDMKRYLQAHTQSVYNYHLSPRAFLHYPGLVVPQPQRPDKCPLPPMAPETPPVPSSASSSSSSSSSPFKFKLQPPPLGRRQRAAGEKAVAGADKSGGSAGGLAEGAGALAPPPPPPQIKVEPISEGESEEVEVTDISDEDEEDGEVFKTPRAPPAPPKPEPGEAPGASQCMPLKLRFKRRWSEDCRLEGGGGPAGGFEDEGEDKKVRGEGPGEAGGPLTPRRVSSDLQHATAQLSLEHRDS
# Outline: (§1)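 GST fusions of human transcription factors were expressed in yeast and captured with glutathione beads. Once given DNA barcodes and pooled alongside a tag-only sample, they were incubated for 30 min at room temperature with 200 nmole of a random double-stranded 16-mer DNA library in Tris/NaCl/DTT/glycerol buffer, then washed, crosslinked (0.1% formaldehyde), proximity-ligated, PCR-amplified and sequenced on an Illumina NextSeq500. The binding signal of each hexamer is its read frequency for a factor divided by its frequency for the tag-only sample.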
# ETV3L = target: T2, ETV3L (Homo sapiens, UniProt Q6ZN32 1-361)
# T2 sequence: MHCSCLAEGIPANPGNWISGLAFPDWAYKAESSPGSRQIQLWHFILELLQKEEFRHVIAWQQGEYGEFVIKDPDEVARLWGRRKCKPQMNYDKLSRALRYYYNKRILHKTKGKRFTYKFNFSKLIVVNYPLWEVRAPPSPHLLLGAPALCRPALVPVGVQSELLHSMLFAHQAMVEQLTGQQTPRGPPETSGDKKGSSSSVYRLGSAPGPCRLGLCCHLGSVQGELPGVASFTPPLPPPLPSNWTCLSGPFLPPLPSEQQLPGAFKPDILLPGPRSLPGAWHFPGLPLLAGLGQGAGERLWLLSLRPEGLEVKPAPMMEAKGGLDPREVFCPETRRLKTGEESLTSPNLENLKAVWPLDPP
# Outline: as §1
# ETS2 = target: T3, ETS2 (Homo sapiens, UniProt P15036 1-469)
# T3 sequence: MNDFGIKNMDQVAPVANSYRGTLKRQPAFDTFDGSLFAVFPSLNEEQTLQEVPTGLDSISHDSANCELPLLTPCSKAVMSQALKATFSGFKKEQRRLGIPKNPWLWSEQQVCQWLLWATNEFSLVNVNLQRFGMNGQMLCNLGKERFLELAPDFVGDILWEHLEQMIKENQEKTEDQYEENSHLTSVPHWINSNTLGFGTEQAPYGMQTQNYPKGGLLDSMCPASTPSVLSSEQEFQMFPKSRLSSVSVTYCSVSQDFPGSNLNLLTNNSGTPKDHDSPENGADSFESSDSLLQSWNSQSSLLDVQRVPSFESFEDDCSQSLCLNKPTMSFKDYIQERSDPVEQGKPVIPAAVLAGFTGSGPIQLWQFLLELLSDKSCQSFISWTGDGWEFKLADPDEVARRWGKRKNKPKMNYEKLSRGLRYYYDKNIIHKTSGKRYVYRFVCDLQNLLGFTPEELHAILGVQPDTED
# Outline: as §1
# SPDEF = target: T4, SPDEF (Homo sapiens, UniProt O95238 1-335)
# T4 sequence: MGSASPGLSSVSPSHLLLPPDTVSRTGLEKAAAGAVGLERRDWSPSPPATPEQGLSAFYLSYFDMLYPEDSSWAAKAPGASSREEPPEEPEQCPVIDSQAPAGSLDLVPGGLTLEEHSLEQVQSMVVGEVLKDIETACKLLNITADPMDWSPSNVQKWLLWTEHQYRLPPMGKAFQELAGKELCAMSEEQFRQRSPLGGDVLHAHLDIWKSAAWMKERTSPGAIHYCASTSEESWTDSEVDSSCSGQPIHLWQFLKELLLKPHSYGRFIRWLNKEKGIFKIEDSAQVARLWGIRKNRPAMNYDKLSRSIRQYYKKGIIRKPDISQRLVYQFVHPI
# Outline: as §1
# ETV7 = target: T5, ETV7 (Homo sapiens, UniProt Q9Y603 1-341)
# T5 sequence: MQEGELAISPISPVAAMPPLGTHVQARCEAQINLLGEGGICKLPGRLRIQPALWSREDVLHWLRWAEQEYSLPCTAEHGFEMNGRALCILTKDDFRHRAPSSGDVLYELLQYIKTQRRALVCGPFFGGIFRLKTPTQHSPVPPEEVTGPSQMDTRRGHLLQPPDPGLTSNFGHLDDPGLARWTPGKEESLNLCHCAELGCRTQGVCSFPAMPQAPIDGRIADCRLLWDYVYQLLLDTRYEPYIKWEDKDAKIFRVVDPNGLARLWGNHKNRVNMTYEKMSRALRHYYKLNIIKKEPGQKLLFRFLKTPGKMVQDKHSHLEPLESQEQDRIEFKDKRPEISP
# Outline: as §1
# ELF5 = target: T6, ELF5 (Homo sapiens, UniProt Q9UKW6-2 1-255)
# T6 sequence: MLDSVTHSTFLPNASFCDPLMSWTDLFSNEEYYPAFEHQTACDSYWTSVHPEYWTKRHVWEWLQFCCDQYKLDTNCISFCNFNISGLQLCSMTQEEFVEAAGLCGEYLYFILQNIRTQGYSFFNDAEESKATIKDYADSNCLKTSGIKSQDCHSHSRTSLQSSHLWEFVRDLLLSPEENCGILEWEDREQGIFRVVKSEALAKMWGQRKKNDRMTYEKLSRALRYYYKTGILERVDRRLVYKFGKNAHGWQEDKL
# Outline: as §1
# ETV3 = target: T7, ETV3 (Homo sapiens, UniProt P41162-2 1-143)
# T7 sequence: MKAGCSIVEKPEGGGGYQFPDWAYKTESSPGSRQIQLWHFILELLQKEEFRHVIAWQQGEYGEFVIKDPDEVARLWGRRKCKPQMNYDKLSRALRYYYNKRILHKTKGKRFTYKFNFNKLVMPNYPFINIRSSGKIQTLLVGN
# Outline: as §1
# ETV6 = ETV6 (Homo sapiens, UniProt P41212 1-452)
# Outline: as §1
# Sequence of ETV6 (P41212 whole entry): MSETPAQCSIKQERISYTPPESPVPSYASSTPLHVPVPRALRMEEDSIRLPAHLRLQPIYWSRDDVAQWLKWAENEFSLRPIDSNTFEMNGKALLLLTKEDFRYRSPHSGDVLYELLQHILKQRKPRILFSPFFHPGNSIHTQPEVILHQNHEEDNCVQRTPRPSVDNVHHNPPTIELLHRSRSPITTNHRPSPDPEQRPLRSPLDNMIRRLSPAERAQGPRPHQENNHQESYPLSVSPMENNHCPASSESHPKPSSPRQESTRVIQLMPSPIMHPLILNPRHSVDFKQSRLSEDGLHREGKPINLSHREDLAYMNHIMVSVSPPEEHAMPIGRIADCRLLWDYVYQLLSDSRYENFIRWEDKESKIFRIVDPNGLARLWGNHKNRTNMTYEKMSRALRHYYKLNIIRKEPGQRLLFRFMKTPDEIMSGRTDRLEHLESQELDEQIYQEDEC
Sequence,binding signal (ERF),binding signal (ETV3L),binding signal (ETS2),binding signal (SPDEF),binding signal (ETV7),binding signal (ELF5),binding signal (ETV3),binding signal (ETV6)
CTATAT,"1.48 fold enrichment (6-mer frequency, TF over GST control)","1.4 fold enrichment (6-mer frequency, TF over GST control)","1.54 fold enrichment (6-mer frequency, TF over GST control)","1.51 fold enrichment (6-mer frequency, TF over GST control)","1.41 fold enrichment (6-mer frequency, TF over GST control)","1.4 fold enrichment (6-mer frequency, TF over GST control)","1.5 fold enrichment (6-mer frequency, TF over GST control)","1.43 fold enrichment (6-mer frequency, TF over GST control)"
ACATGC,"1.37 fold enrichment (6-mer frequency, TF over GST control)","1.26 fold enrichment (6-mer frequency, TF over GST control)","1.25 fold enrichment (6-mer frequency, TF over GST control)","1.24 fold enrichment (6-mer frequency, TF over GST control)","1.23 fold enrichment (6-mer frequency, TF over GST control)","1.23 fold enrichment (6-mer frequency, TF over GST control)","1.22 fold enrichment (6-mer frequency, TF over GST control)","1.45 fold enrichment (6-mer frequency, TF over GST control)"
CTCGTT,"1.4 fold enrichment (6-mer frequency, TF over GST control)","1.43 fold enrichment (6-mer frequency, TF over GST control)","1.27 fold enrichment (6-mer frequency, TF over GST control)","1.27 fold enrichment (6-mer frequency, TF over GST control)","1.37 fold enrichment (6-mer frequency, TF over GST control)","1.44 fold enrichment (6-mer frequency, TF over GST control)","1.25 fold enrichment (6-mer frequency, TF over GST control)","1.23 fold enrichment (6-mer frequency, TF over GST control)"
GATTCT,"1.13 fold enrichment (6-mer frequency, TF over GST control)","1.17 fold enrichment (6-mer frequency, TF over GST control)","1.23 fold enrichment (6-mer frequency, TF over GST control)","1.09 fold enrichment (6-mer frequency, TF over GST control)","1.23 fold enrichment (6-mer frequency, TF over GST control)","1.11 fold enrichment (6-mer frequency, TF over GST control)","1.28 fold enrichment (6-mer frequency, TF over GST control)","1.19 fold enrichment (6-mer frequency, TF over GST control)"
TCATTC,"1.15 fold enrichment (6-mer frequency, TF over GST control)","1.28 fold enrichment (6-mer frequency, TF over GST control)","1.13 fold enrichment (6-mer frequency, TF over GST control)","1.09 fold enrichment (6-mer frequency, TF over GST control)","1.15 fold enrichment (6-mer frequency, TF over GST control)","1.12 fold enrichment (6-mer frequency, TF over GST control)","1.21 fold enrichment (6-mer frequency, TF over GST control)","1.24 fold enrichment (6-mer frequency, TF over GST control)"
TCAAAC,"1.18 fold enrichment (6-mer frequency, TF over GST control)","1.09 fold enrichment (6-mer frequency, TF over GST control)","1.19 fold enrichment (6-mer frequency, TF over GST control)","1.15 fold enrichment (6-mer frequency, TF over GST control)","1.11 fold enrichment (6-mer frequency, TF over GST control)","1.12 fold enrichment (6-mer frequency, TF over GST control)","1.21 fold enrichment (6-mer frequency, TF over GST control)","1.19 fold enrichment (6-mer frequency, TF over GST control)"
TTTCAG,"1.38 fold enrichment (6-mer frequency, TF over GST control)","1.31 fold enrichment (6-mer frequency, TF over GST control)","1.27 fold enrichment (6-mer frequency, TF over GST control)","1.37 fold enrichment (6-mer frequency, TF over GST control)","1.13 fold enrichment (6-mer frequency, TF over GST control)","1.28 fold enrichment (6-mer frequency, TF over GST control)","1.27 fold enrichment (6-mer frequency, TF over GST control)","1.31 fold enrichment (6-mer frequency, TF over GST control)"
TTCAAC,"1.31 fold enrichment (6-mer frequency, TF over GST control)","1.16 fold enrichment (6-mer frequency, TF over GST control)","1.29 fold enrichment (6-mer frequency, TF over GST control)","1.28 fold enrichment (6-mer frequency, TF over GST control)","1.19 fold enrichment (6-mer frequency, TF over GST control)","1.27 fold enrichment (6-mer frequency, TF over GST control)","1.32 fold enrichment (6-mer frequency, TF over GST control)","1.19 fold enrichment (6-mer frequency, TF over GST control)"
AACTGC,"1.22 fold enrichment (6-mer frequency, TF over GST control)","1.37 fold enrichment (6-mer frequency, TF over GST control)","1.3 fold enrichment (6-mer frequency, TF over GST control)","1.28 fold enrichment (6-mer frequency, TF over GST control)","1.3 fold enrichment (6-mer frequency, TF over GST control)","1.36 fold enrichment (6-mer frequency, TF over GST control)","1.39 fold enrichment (6-mer frequency, TF over GST control)","1.3 fold enrichment (6-mer frequency, TF over GST control)"
CTAAGA,"1.08 fold enrichment (6-mer frequency, TF over GST control)","1.21 fold enrichment (6-mer frequency, TF over GST control)","1.17 fold enrichment (6-mer frequency, TF over GST control)","1.15 fold enrichment (6-mer frequency, TF over GST control)","1.25 fold enrichment (6-mer frequency, TF over GST control)","1.2 fold enrichment (6-mer frequency, TF over GST control)","1.17 fold enrichment (6-mer frequency, TF over GST control)","1.23 fold enrichment (6-mer frequency, TF over GST control)"
ATTTGA,"1.14 fold enrichment (6-mer frequency, TF over GST control)","1.25 fold enrichment (6-mer frequency, TF over GST control)","1.2 fold enrichment (6-mer frequency, TF over GST control)","1.19 fold enrichment (6-mer frequency, TF over GST control)","1.28 fold enrichment (6-mer frequency, TF over GST control)","1.12 fold enrichment (6-mer frequency, TF over GST control)","1.21 fold enrichment (6-mer frequency, TF over GST control)","1.16 fold enrichment (6-mer frequency, TF over GST control)"
GTATTT,"1.47 fold enrichment (6-mer frequency, TF over GST control)","1.62 fold enrichment (6-mer frequency, TF over GST control)","1.7 fold enrichment (6-mer frequency, TF over GST control)","1.64 fold enrichment (6-mer frequency, TF over GST control)","1.73 fold enrichment (6-mer frequency, TF over GST control)","1.62 fold enrichment (6-mer frequency, TF over GST control)","1.53 fold enrichment (6-mer frequency, TF over GST control)","1.79 fold enrichment (6-mer frequency, TF over GST control)"
TTAAGC,"1.21 fold enrichment (6-mer frequency, TF over GST control)","1.22 fold enrichment (6-mer frequency, TF over GST control)","1.13 fold enrichment (6-mer frequency, TF over GST control)","1.04 fold enrichment (6-mer frequency, TF over GST control)","1.13 fold enrichment (6-mer frequency, TF over GST control)","1.14 fold enrichment (6-mer frequency, TF over GST control)","1.22 fold enrichment (6-mer frequency, TF over GST control)","1.06 fold enrichment (6-mer frequency, TF over GST control)"
TCCACA,"1.31 fold enrichment (6-mer frequency, TF over GST control)","1.24 fold enrichment (6-mer frequency, TF over GST control)","1.29 fold enrichment (6-mer frequency, TF over GST control)","1.25 fold enrichment (6-mer frequency, TF over GST control)","1.17 fold enrichment (6-mer frequency, TF over GST control)","1.13 fold enrichment (6-mer frequency, TF over GST control)","1.2 fold enrichment (6-mer frequency, TF over GST control)","1.25 fold enrichment (6-mer frequency, TF over GST control)"
TACATA,"1.33 fold enrichment (6-mer frequency, TF over GST control)","1.1 fold enrichment (6-mer frequency, TF over GST control)","1.27 fold enrichment (6-mer frequency, TF over GST control)","1.2 fold enrichment (6-mer frequency, TF over GST control)","1.31 fold enrichment (6-mer frequency, TF over GST control)","1.16 fold enrichment (6-mer frequency, TF over GST control)","1.21 fold enrichment (6-mer frequency, TF over GST control)","1.21 fold enrichment (6-mer frequency, TF over GST control)"
